From PubChem BioAssay (NCATS)
Results filed as inconclusive are left out. Values without a mark were called inactive. The source made the active and inactive calls. Calls come from the whole dose curve; as a rule, active = well fitted activation curve with a large enough effect; inconclusive = small, poorly fitted or top-dose-only effect; inactive = flat fitted curve, though single readings scatter.

Assay: Cellular Toxicity (caspase-3) H-4-II-E (AID 663);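 note: cells exposed to compound for 16 hr before readout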
Settings: H-4-II-E rat hepatoma; Potency: caspase-3 activation; series mostly up to 92.2 µM
In short: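 Apoptosis induction is scored as increased luminescence from caspase 3/7 substrate cleavage in rat hepatoma H-4-II-E cells exposed to compound for 16 hr. Activity is scaled between DMSO and 100 uM tamoxifen.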

Compound	Potency
O=C(O)C(Br)Br	inactive
Cc1ccc(OP(=O)(Oc2ccc(C)cc2)Oc2ccc(C)cc2)cc1	inactive
Oc1c(Cl)c(Cl)cc(Cl)c1Cl	inactive
Nc1ccc(Cc2ccc(N)c(Cl)c2)cc1Cl	inactive
CN(C)c1ccc(N(C)C)cc1	inactive
Brc1ccc(Oc2ccc(Br)cc2Br)c(Br)c1	inactive
O=[N+]([O-])c1c(Cl)c(Cl)c(Cl)c(Cl)c1Cl	inactive
CN1CSC(=S)N(C)C1	inactive
ClCC(Cl)Cl	inactive
C=CC(=O)OCCO	inactive
CC(C)Br	inactive
O=[N+]([O-])c1ccc(O)c([N+](=O)[O-])c1	inactive
CC(C)[N+](=O)[O-]	inactive
CCCC[N+](=O)[O-]	inactive
Cc1cc(-c2cc(C)c(N)c(C)c2)cc(C)c1N	inactive
Nc1cc(Cl)ccc1O	inactive
CCN(N=O)C(N)=O	inactive
N#CC(Cl)(Cl)Cl	inactive

Compound	Potency
CCCCC(CC)COC(=O)c1ccc(C(=O)OCC(CC)CCCC)c(C(=O)OCC(CC)CCCC)c1 (stereo unspecified)	inactive
O=C(O)C(Br)CBr (stereo unspecified)	inactive
Nc1c(Br)cc([N+](=O)[O-])cc1[N+](=O)[O-]	inactive
Cc1cc(C)cc(OP(=O)(Oc2cc(C)cc(C)c2)Oc2cc(C)cc(C)c2)c1	inactive
N#CC(Br)Br	inactive
COP(=S)(OC)SCn1nnc2ccccc2c1=O	inactive
O=C(O)c1cccc(Cl)c1	inactive
Cc1cc(N=Nc2ccccc2C)ccc1N	inactive
OCCCCO	inactive
O=[N+]([O-])c1cc(Cl)c(Cl)c(Cl)c1	inactive
CC(C)(COCC1CO1)COCC1CO1 (stereo unspecified)	inactive
COc1ccccc1N	inactive
CC(C)(C)OOC(=O)c1ccccc1	inactive
c1ccc(N=NNc2ccccc2)cc1	inactive
COC(C)(C)C	inactive
C(CCOCC1CO1)COCC1CO1 (stereo unspecified)	inactive
CN(C)c1ccc(N)cc1	inactive

Assay: Cellular Toxicity (caspase-3) Hek293 (AID 664);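 note: cells exposed to compound for 16 h at 37 °C before readout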
Settings: HEK293 caspase-3 activation, DMSO = 0%, 100 µM tamoxifen = 100%; at 92.2 µM (top of the series)
In short: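 HEK293 cells were exposed to compounds in complete medium for 16 hr at 37 °C, then caspase-3/7 activity was read by Caspase-Glo 3/7 luminescence after 20 min at room temperature. Data normalized to DMSO and 100 uM tamoxifen; AC50 from Hill fits.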

Compound	caspase-3 activation [%]
O=C(O)C(Br)Br	-1.18
Cc1ccc(OP(=O)(Oc2ccc(C)cc2)Oc2ccc(C)cc2)cc1	2.34
Oc1c(Cl)c(Cl)cc(Cl)c1Cl	-2.19
Nc1ccc(Cc2ccc(N)c(Cl)c2)cc1Cl	1.19
CN(C)c1ccc(N(C)C)cc1	-1.04
Brc1ccc(Oc2ccc(Br)cc2Br)c(Br)c1	19.3
O=[N+]([O-])c1c(Cl)c(Cl)c(Cl)c(Cl)c1Cl	2.86
ClCC(Cl)Cl	-0.541
C=CC(=O)OCCO	2.01
CC(C)Br	-2.59
O=[N+]([O-])c1ccc(O)c([N+](=O)[O-])c1	-5.23
CC(C)[N+](=O)[O-]	-0.5
CCCC[N+](=O)[O-]	23.2
Cc1cc(-c2cc(C)c(N)c(C)c2)cc(C)c1N	-0.121
Nc1cc(Cl)ccc1O	4.86
CCN(N=O)C(N)=O	0.506
N#CC(Cl)(Cl)Cl	1.68
CCCCC(CC)COC(=O)c1ccc(C(=O)OCC(CC)CCCC)c(C(=O)OCC(CC)CCCC)c1 (stereo unspecified)	16.8

Compound	caspase-3 activation [%]
O=C(O)C(Br)CBr (stereo unspecified)	1.8
Nc1c(Br)cc([N+](=O)[O-])cc1[N+](=O)[O-]	4.97
O=[N+]([O-])c1ccccc1CCl	0.434
Cc1cc(C)cc(OP(=O)(Oc2cc(C)cc(C)c2)Oc2cc(C)cc(C)c2)c1	1.43
N#CC(Br)Br	5.88
O=C(O)C(Cl)Br (stereo unspecified)	0.0973
COP(=S)(OC)SCn1nnc2ccccc2c1=O	0.18
Nc1ccc([N+](=O)[O-])cc1N	0.611
O=C(O)c1cccc(Cl)c1	-0.358
Cc1cc(N=Nc2ccccc2C)ccc1N	-5.62
OCCCCO	-2.02
O=[N+]([O-])c1cc(Cl)c(Cl)c(Cl)c1	2.74
CC(C)(COCC1CO1)COCC1CO1 (stereo unspecified)	0.0543
Cc1ccc2c(c1N)C(=O)c1ccccc1C2=O	-8.32
COc1ccccc1N	1.4
CC(C)(C)OOC(=O)c1ccccc1	-1.73
c1ccc(N=NNc2ccccc2)cc1	-0.924
COC(C)(C)C	0.0289
